From PubChem BioAssay (Tox21)
Inconclusive results are not listed. A call without a number means that no potency is given here. Activity calls are given as the source filed them. The call rests on the fitted dose curve. Bridge positions count the residues as written; N and C are the ends. Square brackets hold non-standard residues; d marks the D form. Peptide text beside a SMILES is read from it. hArg = N=C(N)NCCCC[C@H](N)C(=O)O; Mpa = O=C(O)CCS

Assay: Nuclear factor erythroid 2-related factor 2/antioxidant responsive element (Nrf2/ARE) small molecule agonists: luciferase reporter gene qHTS assay in human keratinocytes (AID 1919969); further: nearly all actives have a fitted effect of over 35% in size
Settings: KeratinoSens HaCaT ARE-luciferase, luminescence, 24 h; series mostly up to 92.4 µM
Source text: National Center for Advancing Translational Sciences [NCATS]
Division of Preclinical Innovation [DPI]
U.S. Environmental Protection Agency [EPA]
National Institutes of Environmental Health Sciences [NIEHS]
National Toxicology Program [NTP]
U.S. Food and Drug Administration [FDA]
Oxidative stress has been implicated in the pathogenesis of a variety of diseases ranging from cancer to neurodegeneration. The antioxidant response element (ARE) signaling pathway plays an important role in the amelioration of oxidative stress. The KeratinoSens (Givaudan, Switzerland) is an in vitro test method which quantifies luciferase induction as a measure of activation of Keap1-Nrf2-antioxidationt/electrophile response element (ARE) dependant pathway in HaCaT human keratinocytes stably transfected with a selectable plasmid. The KeratinoSens assay is a cell-based assay with a reporter cell line to detect potential skin sensitizers by their ability to induce the Nrf2/ARE-response. The activation of the report gene under culture conditions can be detected by ONE-Glo Luciferase Assay System (Promega, Madison, WI). This cell line has been used to screen the Tox21 10K compound library to identify agonists that induce oxidative stress. The cytotoxicity of the Tox21 compound library against the KS-ARE cell line was tested in parallel by measuring the cell viability using CellTiter- Fluor assay system (Promega, Madison, WI) in the same wells.
HaCaT derived cell line KeratinoSens were dispensed at 1,500 cells/5uL/well in 1536-well white wall/solid bottom plates using a Multidrop Combi (ThermoFisher Scientific, Waltham, MA) dispenser. After the assay plates were incubated at 37 C/5% CO2 for 5 h, 23 nL of compounds dissolved in DMSO, positive controls or DMSO only was transferred to the assay plate by a pintool workstation (Kalypsys, San Diego, CA). The plates were incubated at 37 C/5% CO2 for 23 h, followed by addition of 1uL/well of CellTiter-Fluor reagent into the assay plates using a Flying Reagent Dispenser (Aurora Discovery, San Diego, CA) for cell viability readout that measures cytotoxicity. After 1 h incubation at 37 C/5% CO2 the fluorescence intensity was measured using a ViewLux (PerkinElmer, Shelton, CT) plate reader. Then 4uL/well of One-Glo were added using a Flying Reagent Dispenser. After the plates were incubated at room temperature for 30 min, the luminescence intensity in the assay plates was measured using ViewLux plate reader.

Row | SMILES | Potency
1 | COc1ccnc(CS(=O)c2nc3cc(OC(F)F)ccc3[nH]2)c1OC (stereo not given) | inactive
2 | C[C@]12CCC(=O)C=C1[C@@H]1C[C@@H]1[C@H]1[C@@H]3[C@@H]4C[C@@H]4[C@@]4(CCC(=O)O4)[C@@]3(C)CC[C@@H]12 | inactive
3 | C[C@H]1C[C@H]2[C@@H]3CCC4=CC(=O)C=C[C@]4(C)[C@@]3(Cl)[C@@H](O)C[C@]2(C)[C@@]1(O)C(=O)CO | inactive
4 | CC(=O)O[C@@]12CO[C@@H]1C[C@H](O)[C@@]1(C)C(=O)[C@H](O)C3=C(C)[C@@H](OC(=O)[C@H](O)[C@@H](NC(=O)OC(C)(C)C)c4ccccc4)C[C@@](O)([C@@H](OC(=O)c4ccccc4)[C@H]21)C3(C)C | inactive
5 | O=C(O)c1ccc2cc(C(=O)O)ccc2c1 | inactive
6 | CC1(C)CCC(C)(C)c2cc(C(=O)Nc3ccc(C(=O)O)cc3)ccc21 | inactive
7 | CCCCOCCOC(=O)COc1nc(Cl)c(Cl)cc1Cl | inactive
8 | CC[N+](CC)(CC)CCOc1ccc(/C=C/c2ccccc2)cc1 | inactive
9 | CC(CN=Cc1ccccc1O)N=Cc1ccccc1O (stereo not given) | inactive
10 | O=C(NCc1ncc(C(F)(F)F)cc1Cl)c1c(Cl)cccc1Cl | inactive
11 | OCCC1CCCCN1 (stereo not given) | inactive
12 | CCCC(=O)OCCC(C)CCC=C(C)C (stereo not given) | inactive
13 | COc1ccc(N=Nc2cc(C)c(N=Nc3ccc(S(=O)(=O)O)cc3)cc2OC)cc1 | inactive
14 | O=S(=O)(O)c1cc(O)c2ccc(Nc3ccccc3)cc2c1 | inactive
15 | CCCCCCCCCCCCCCOS(=O)(=O)O | inactive
16 | CC(C)(C)CC(C)(C)c1ccc(O)c(Cc2ccc(Cl)cc2Cl)c1 | inactive
17 | Cc1ccc(N=Nc2c(O)c(C(=O)O)cc3ccccc23)c(S(=O)(=O)O)c1 | inactive
18 | O=C(OCC(COC(=O)c1cccnc1)(COC(=O)c1cccnc1)COC(=O)c1cccnc1)c1cccnc1 | inactive
19 | C/C(C=O)=C\c1ccccc1 | inactive
20 | CCOc1cccc(-n2cc(C(=O)N3CCN(c4cc(C(=O)O)c5ccccc5c4)CC3)nc2-c2ccc(C)cc2)c1 | inactive

Row | SMILES | Potency
21 | CCCOC(=O)CCCCC(=O)OCCC | inactive
22 | NC(N)=N/N=C/c1c(Cl)cccc1Cl | inactive
23 | COc1nc(C)nc(Cl)c1NC1=NCCN1 | inactive
24 | Nc1ccc(N=Nc2ccc(N)cc2)cc1 | inactive
25 | CC(C)(N)C#N | inactive
26 | CCN(CCCc1ccccc1)CCCc1ccccc1 | inactive
27 | O=C(Nc1ccccc1)OCC(CN1CCCCC1)OC(=O)Nc1ccccc1 (stereo not given) | inactive
28 | NC(=O)[C@@H]1CSSCCC(=O)N[C@@H](CCCCN=C(N)N)C(=O)NCC(=O)N[C@@H](CC(=O)O)C(=O)N[C@@H](Cc2c[nH]c3ccccc23)C(=O)N2CCC[C@H]2C(=O)N1 ([Mpa][hArg]GDWPC-NH2; disulfide 1-7) | inactive
29 | N[C@@H](CS)C(=O)O | inactive
30 | Cc1cc(NC(=O)C(=O)O)cc(C)c1Oc1ccc(O)c2c1CCC2 | inactive
31 | NCCCN1CCOCC1 | inactive
32 | CN1C(CSCC(F)(F)F)Nc2cc(Cl)c(S(N)(=O)=O)cc2S1(=O)=O (stereo not given) | inactive
33 | CC1=C(C(=O)O)N2C(=O)[C@@H](NC(=O)[C@H](N)c3ccccc3)[C@H]2SC1 | inactive
34 | CCCCCCCCCCCCN(CCCCCCCCCCCC)CCCCCCCCCCCC | inactive
35 | CCCCCCOc1ccccc1C(N)=O | inactive
36 | FC1(F)C(F)(F)C(F)(F)C2(F)C(F)(F)C(F)(F)C(F)(F)C(F)(F)C2(F)C1(F)F (stereo not given) | inactive
37 | O=C(O)c1ccccc1-c1ccc(C(F)(F)F)cc1 | inactive
38 | Cc1nc2sccn2c(=O)c1CCN1CCC(=C(c2ccc(F)cc2)c2ccc(F)cc2)CC1 | inactive
39 | Cc1ccc2ccc3cccc4ccc1c2c34 | inactive
40 | C1CCC2(CCCCO2)OC1 | inactive
